Consider two molecules from PubChem BioAssay AID504474 (National Center for Advancing Translational Sciences (NCATS), 2011).

The structures appear in SMILES notation. Calls of active or inactive are those of the source.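 Rule for the calls: active = clear inhibition of the enzyme's cutting of labeled DNA at one or more tested doses; inactive = response stays at baseline.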

Chain of Tyrosyl-DNA phosphodiesterase 1 (Homo sapiens) (Q9NUW8 whole entry, looked up): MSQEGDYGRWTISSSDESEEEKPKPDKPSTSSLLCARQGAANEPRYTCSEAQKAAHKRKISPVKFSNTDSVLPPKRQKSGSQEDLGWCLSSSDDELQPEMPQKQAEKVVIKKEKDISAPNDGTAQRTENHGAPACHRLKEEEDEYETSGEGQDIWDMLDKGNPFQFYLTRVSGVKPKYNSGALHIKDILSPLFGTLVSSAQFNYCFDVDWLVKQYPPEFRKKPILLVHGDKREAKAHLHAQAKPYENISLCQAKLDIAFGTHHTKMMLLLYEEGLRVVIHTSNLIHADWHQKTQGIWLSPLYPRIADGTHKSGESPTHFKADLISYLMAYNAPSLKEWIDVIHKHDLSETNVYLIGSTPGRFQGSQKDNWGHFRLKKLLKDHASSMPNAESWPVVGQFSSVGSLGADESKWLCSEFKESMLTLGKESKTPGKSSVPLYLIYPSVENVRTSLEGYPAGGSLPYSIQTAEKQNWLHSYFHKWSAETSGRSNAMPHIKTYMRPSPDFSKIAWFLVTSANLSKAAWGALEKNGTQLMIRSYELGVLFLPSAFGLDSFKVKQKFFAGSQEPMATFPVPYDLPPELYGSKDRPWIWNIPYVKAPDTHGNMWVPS

This assay concerns the target Tyrosyl-DNA phosphodiesterase 1 (Homo sapiens) (UniProt Q9NUW8). Put plainly: Gel-Based Assay for Inhibitors of Tyrosyl-DNA Phosphodiesterase (TDP1): Hit Validation. The following applies: Recombinant TDP1, 32P-DNA substrate cleavage, gel densitometry. From the text: Assay Overview: Human tyrosyl-DNA phosphodiesterase I (Tdp1) is a rational anticancer target because this enzyme is involved in the repair of DNA lesions created by the trapping of human DNA topoisomerase I (Top1) following treatment by anticancer agents such as camptothecins. Recombinant Tdp1 was expressed and purified from E. coli in the laboratory (Anthony et al, Nucleic Acids Research, 2007, Vol. 35, 4474-4484). See below for assay protocol. This is assay was used to validate select hits from the related primary AlphaScreen assay (AID: 485290) NIH Molecular Libraries Probe Production Network [MLPCN] NIH Chemical Genomics Center [NCGC] Assay Provider: Yves Pommier and Christophe Marchand, National Cancer Institute
5'-32P-labeled DNA substrate (1 nmol/L; N14Y; 5'-[…]-pY-3') was incubated with 0.2 nmol/L recombinant Tdp1 in the absence or presence of inhibitor for 15 min at room temperature in an assay buffer containing 1X PBS, pH 7.4, 80 mmol/L KCl and 0.01% Tween-20. Reactions were terminated by the addition of 1 volume of gel loading buffer [99.5% (v/v) formamide, 5 mmol/L EDTA, 0.01% (w/v) xylene cyanol, and 0.01% (w/v) bromophenol blue]. Samples were subjected to a 16% denaturing PAGE and gels were exposed after drying to a PhosphorImager screen (GE Healthcare). […]
Consider `O=c1c2ccccc2nc2sc(Nc3ccc(F)cc3)nn12`, for which the outcome was inactive. As for `O=c1c2ccccc2nc2sc(Nc3cccc(Cl)c3)nn12`, the Potency was 7.4 µM (active).
